One assay addresses WDR59. Description: pooled miR-30 sensor sort-seq; sequence = guide strand. To be noted: shRNA.
As for ATAGACAACACACAAAGCGCAG, the sensor-assay potency score (higher = more potent) is -1.07.

In the case of TTGATCTGTCGATTGCCAGAGT, the sensor-assay potency score (higher = more potent) is -0.462.

In turn, TTACTTTTCCATCGTCTTGATT registered a sensor-assay potency score (higher = more potent) of -0.978.

As to TAACACTGTAACACTGGCCCTG, the sensor-assay potency score (higher = more potent) stood at 0.0657.

Another assay addresses WDR74. The assay is described as above. To be noted: shRNA.
In turn, TATCTTCAAAGCATTCTCTTTC had a sensor-assay potency score (higher = more potent) of -0.0108.

The sequence TTCAAGATCCCAGTCTCGGTGC gave a sensor-assay potency score (higher = more potent) of -0.0333.

As for TGGATCATAAACACGGACCTGG, the sensor-assay potency score (higher = more potent) stood at 0.064.

The sequence TTCACCGTCCTGTCCGCGCAGC gave a sensor-assay potency score (higher = more potent) of -1.09.

The sequence TGTCTCTGTGTCTTCTAGGGGC came in with a sensor-assay potency score (higher = more potent) of -0.152.

TTTCGCTGAAGATTTACCCCTT registered a sensor-assay potency score (higher = more potent) of 0.223.

The sequence ATATCTTCAAAGCATTCTCTTT yielded a sensor-assay potency score (higher = more potent) of -1.27.

TTCTTCTTTCTCCGTCTCGTTT: the sensor-assay potency score (higher = more potent) is -0.81.

Take TGACAAGCTTCTGTGATCCTGG: the sensor-assay potency score (higher = more potent) came out at 0.195.

TATCCTCAAGACTCTGTCCAAG had a sensor-assay potency score (higher = more potent) of -0.997.

Regarding TAGTGAGTACTCTCCATAGGTG, the sensor-assay potency score (higher = more potent) was -0.709.

Turning to TTGAGACTTGAGATAAACCTTA, the sensor-assay potency score (higher = more potent) is 0.692.

The next assay has as its target WDR7. The description is as above. The settings on record: shRNA.
Consider TAACACAGTGCATAGCAGCTAA, for which the sensor-assay potency score (higher = more potent) was -0.462.

The sequence TTAATTTGCAGTTCTACTGAAA yielded a sensor-assay potency score (higher = more potent) of -0.417.

Sequence TATTGCTTGAACCATCAGGGAG returned a sensor-assay potency score (higher = more potent) of -0.959.

For the sequence TAGCTGACCATGTAGAACCTGC, the sensor-assay potency score (higher = more potent) came out at 0.024.

ATATTTGGAACACACAACCAAA yielded a sensor-assay potency score (higher = more potent) of -1.51.

With TTAGGTTTGTCTTTATTGCTTG, the sensor-assay potency score (higher = more potent) is 0.201.

As to TTTAGAATCTCAACTGCTGTTA, the sensor-assay potency score (higher = more potent) is 0.0218.

TTGTCCGTCGTGACATCCTGTT displayed a sensor-assay potency score (higher = more potent) of -0.875.

TTAGACAAACAAGTGATTGATG: the sensor-assay potency score (higher = more potent) was -0.425.

TGTCTTTATTGCTTGAACCATC returned a sensor-assay potency score (higher = more potent) of -1.06.

Sequence TTTGTCCGTCGTGACATCCTGT showed a sensor-assay potency score (higher = more potent) of -0.661.

On to TAAGTGAATCAACAGCAGCAGG, for which the sensor-assay potency score (higher = more potent) is -1.52.

The target of the next assay is WDR96. Described as above. To be noted: shRNA.
On to TTTTTGAGTAGTTTCTTGCAGT, for which the sensor-assay potency score (higher = more potent) is -0.3.

TTACACAAAATGATACTCGATT: the sensor-assay potency score (higher = more potent) was -0.176.

With TTTCTCTAGAGCTTAATTCTTC, the sensor-assay potency score (higher = more potent) is -0.586.

In the case of TTGCCTTTCAATTTGGTCCTTC, the sensor-assay potency score (higher = more potent) came to 0.277.

As for TACATCTTTACTTTCCATCATG, the sensor-assay potency score (higher = more potent) is -0.972.

For TAGATTTCCGAACAGCTTCTGA, the sensor-assay potency score (higher = more potent) was -0.901.

Consider TACACAAGCACAATCCTCCAGC, for which the sensor-assay potency score (higher = more potent) was -0.19.

For the sequence TAAGTTGTCATAGTGCTCCTTG, the sensor-assay potency score (higher = more potent) came out at 0.702.

With TCATCTTGCACAACAAGCGTTC, the sensor-assay potency score (higher = more potent) is -0.652.

In turn, TTGCTGATCATAAACGACGTGC displayed a sensor-assay potency score (higher = more potent) of 0.0797.

With TAATCTTTCAACTTCAGTCTGT, the sensor-assay potency score (higher = more potent) came out at 0.842.

The record behind these values is the OligoGym collection.
Further: reference of the scale not given here.
